According to PubChem BioAssay AID2069 (Sanford-Burnham Center for Chemical Genomics, 2009):
About 210 (18%) of roughly 1,200 compounds were called active. Not all results are given here. Unmarked numbers belong to inactive results. No stated cut-off is given here; in the data, active means inhibition above about 30%; inactive means the rest.

Experiment: fluorescence readout artefact check – biochemical, HTRF, uHTS, artefact control for SUMOylation inhibitor project, confirmation (AID 2069)
Details: HTRF interference counterscreen, at 35 µM, stronger effect = higher value

SMILES	inhibition
O=C(O)c1ccc(NS(=O)(=O)c2ccc3c(c2)C2C=CCC2C(c2ccccc2F)N3)cc1 (centres undefined)	3.15%
N#C/C(=C\c1ccc(-c2ccc([N+](=O)[O-])cc2)o1)C(=O)Nc1nc(-c2cccs2)cs1	0.8%
COC1=C(Nc2ccccc2OC)C(=O)c2ccccc2C1=O	-37.9%
O=C(O)CCCN1C(=O)/C(=C/c2cn(-c3ccccc3)nc2-c2cccs2)SC1=S	4.55%
N#Cc1c(=O)c2nc(NCc3ccccc3)ncc2n2ccccc12	26%
O=C(Cc1ccccc1Cl)NC1(O)C(=O)c2ccccc2C1=O	-30.6%
c1cc(Nc2ncnc3sc4c(c23)CCC4)ccn1	42.9% (active)
O=C(CNc1cccc2ccccc12)N/N=C/c1ccc([N+](=O)[O-])cc1	-4%
Cc1cccc(/C=N/NC(=O)C(C)Nc2cccc3ccccc23)n1 (centres undefined)	1.6%
N#Cc1ccsc1NC(=O)CN1CCN(c2ccc(O)cc2)CC1	14.3%
Cc1c(C(=O)Nc2ccc(F)cc2)cn2c(nc3ccccc32)c1C#N	19.4%
O=C(Nc1ccc(N2CCOCC2)c2nonc12)C1CCCC1	-18.9%
CC(C)(C)C1CCC2(CC1)Nc1cccc3cccc(c13)N2	-2.5%
Cc1ccc(C)c(-c2nc3ccc(N)cc3[nH]2)c1	57% (active)
CCOc1cccc(CNc2ccc(O)cc2)c1OCc1ccc(Cl)cc1Cl	17.7%
O=C(CSc1nnc(SCc2ccccc2)s1)N/N=C/C=C\c1ccco1	3.25%
COCCNC(=O)c1c(N)n(CCCn2ccnc2)c2nc3ccccc3nc12	40% (active)
Cc1ccc2c(SCC(=O)NCc3ccco3)nc(-c3ccc(F)cc3)nc2c1	-4.7%
COc1ccc2oc(=O)c(C(=O)NCc3ccco3)cc2c1	48.4% (active)
Cc1ccc(C(=O)Nc2ccccc2C(=O)N2CCN(c3ccccc3)CC2)cc1	-8.05%
C#CCOc1ccc(/C=C2/C(=O)N(c3cccc(C(=O)O)c3)N=C2C)cc1OC	-5.85%
O=C(COC(=O)c1cc(-c2cccs2)nc2ccccc12)NCc1ccco1	16.3%
COc1ccc(OC)c2c1C(=O)c1ccccc1C2=O	42.9% (active)

SMILES	inhibition
Cc1c(CC(=O)O)c(=O)oc2c(C)c(OCc3ccc(F)cc3Cl)ccc12	-7.8%
COc1ccc2cc3c(N)nn(C(=O)Cc4ccc(Cl)cc4)c3nc2c1	23.9%
O=c1c(-c2ccccc2)coc2c(CN3CCCC3)c(O)ccc12	42% (active)
O=C1/C(=N\S(=O)(=O)c2cccs2)C([n+]2cccc(Cc3ccccc3)c2)=C([O-])c2ccccc21	22%
O=C(O)/C=C/c1cn(-c2ccccc2)nc1-c1cc2ccccc2o1	41.2% (active)
COc1ccc(Cn2c(C)c(C)c(C#N)c2NC(=O)Nc2ccc(F)cc2)cc1	1.75%
Cc1ccc(-n2c(SCC(=O)N/N=C/c3ccccc3C(=O)O)nnc2-c2ccc(Cl)cc2)cc1	5.25%
CC1=CC2(O)OCCN(CCO)C2=CC1=O (centres undefined)	4.6%
Cc1ccc(CSc2nnc(SCC(=O)N/N=C/c3c[nH]c4ccccc34)s2)cc1	-3.9%
CN(C)c1cc(Nc2cccc(O)c2)c([N+](=O)[O-])c2nonc12	-1.05%
CCN(c1ccccc1)c1cc2ccccc2c(=O)[nH]1	37% (active)
O=C(O)CSc1cc(C(=O)c2cc(F)ccc2O)cn2c(=O)c3c(-c4ccccc4)csc3nc12	28.9%
c1ccc2c3c(cc(N4CCOCC4)c2c1)OC1(N2CCOCC2)CCCCC1O3 (centres undefined)	16%
NC(=O)CC(NC(=O)Cc1cccc2ccccc12)c1ccc(NC2CCCCCC2)c([N+](=O)[O-])c1 (centres undefined)	6.15%
O=C(Nc1ccc2oc(-c3ccc4ccccc4c3)nc2c1)c1ccc2c(c1)OCCO2	8.15%
OC(COc1ccccc1)CSc1ncn[nH]1 (centres undefined)	14.6%
CC1=NN(c2ccc(Cl)cc2)C(=O)C1C(c1cccc(O)c1)c1c(C)[nH]n(-c2ccc(Cl)cc2)c1=O (centres undefined)	-23.6%
COc1ccc2oc(=O)c(C(=O)NCC3CCCO3)cc2c1 (centres undefined)	40.9% (active)
O=C(Nc1nccs1)c1cc(-c2ccco2)nc2ccccc12	22.2%
CC(=O)Nc1ccc(-c2cn3cccnc3n2)cc1	52.3% (active)
COc1ccc(-c2cc(-c3ccccc3)n3ncnc3n2)cc1	53.7% (active)
COc1cc(OC)c(/C=N/NC(=O)c2ccc(NC(C)=O)cc2)cc1Br	23.1%
COc1ccc(CN2C(=O)Cc3c2nc(N)c2c(N)nc(N4CCOCC4)c(C#N)c32)cc1	42.5% (active)

SMILES	inhibition
O=C(Nc1nnc(-c2ccccc2SCc2ccccc2F)s1)Nc1ccccc1F	0.75%
CC(C)N1C(=O)CC(Nc2cccc3cccc(N)c23)C1=O (centres undefined)	-13.8%
Cn1c(=O)c(Nc2ccc(O)cc2)c2c3c(cccc31)C(=O)c1ccccc1-2	-3.25%
Nc1c(C(=O)NCc2ccco2)c2nc3ccccc3nc2n1CCc1ccc(F)cc1	23.6%
Cc1ccc(C(=O)O)cc1-c1ccc(/C=C2\SC(=O)N(CC(=O)Nc3ccc4c(c3)OCO4)C2=O)o1	23.6%
CCOC(=O)C1=C(C)N=c2s/c(=C\c3ccc(OCC(=O)O)cc3)c(=O)n2C1c1ccc(OC(C)C)cc1 (centres undefined)	12.8%
Oc1ccc(/C=N/Nc2cc(N3CCCC3)nc(N3CCCC3)n2)cc1O	42.8% (active)
O=C1C(=O)c2ccccc2C(O)=C1CCCCl	-11.4%
CC(C)CC(=O)Nc1ccc2oc(-c3cccnc3)nc2c1	42.5% (active)
Cc1nnc(Sc2cc(NCCCO)c([N+](=O)[O-])c3nonc23)s1	-3.2%
CC1N(C)c2cccc3cccc(c23)N1C	-9.25%
COc1cc(/C=C2/C(=O)N(c3ccccc3)N=C2C)ccc1OS(=O)(=O)c1ccccc1	-23.2%
COc1ccccc1NC(=O)CSc1ccc2nnc(-c3ccccn3)n2n1	-3.25%
CC1CCCN(C2=C(NS(=O)(=O)c3ccc(Br)cc3)C(=O)c3ccccc3C2=O)C1 (centres undefined)	-7.35%
O=C(/C=C\c1ccco1)c1ccc(NC(=O)c2ccco2)cc1	0.2%
COc1cc(OC)cc(-c2nc(-c3ccccc3)no2)c1	-17.7%
O=C(O)c1ccc(/C=N/NC(=O)c2ccc(CN3c4cccc5cccc(c45)S3(=O)=O)cc2)cc1	18.2%
CCOc1ccc(N2C(=O)c3ccc(C(=O)OCC(=O)N(CC)C4CCS(=O)(=O)C4)cc3C2=O)cc1 (centres undefined)	-4.1%
Cc1ccc(C2Nc3cccc4cccc(c34)N2)s1	-32.4%
Cc1cc(=O)n2[nH]c(N)c(N=Nc3ccccc3F)c2n1	-14.7%
O=C(N/N=C/c1ccc(O)cc1O)C(=O)N/N=C/c1ccc(O)cc1O	63.6% (active)
CCN(CC)C(=O)c1sc2nc(-c3ccncc3)[nH]c(=O)c2c1C	47.2% (active)
O=C1C(C2=NC(c3ccccn3)C3C(=O)N(c4ccc(Cl)cc4Cl)C(=O)C23)=C(O)c2ccccc21 (centres undefined)	2.95%

SMILES	inhibition
COc1cc2c(C#N)c(N3CCCC3)nc(N)c2c(N)n1	27.4%
Cc1ccc(NC(=O)Nc2ccno2)cc1	48.2% (active)
CCC(=O)OCCNc1cc(Sc2nc3ccccc3s2)c2nonc2c1[N+](=O)[O-]	1.05%
O=C1N(c2ccc(Cl)c(Cl)c2)CN(Cc2ccccc2)CN1n1cnnc1	13.3%
Cc1ccc(-c2[nH]c(-c3ccc(C(=O)O)cc3)nc2-c2ccccc2)cc1	43.1% (active)
COc1ccc(Br)cc1C1CC(=O)N2CN(Cc3ccccc3)CSC2=C1C#N (centres undefined)	-9.75%
S=c1[nH]nc(-c2ccncc2)n1/N=C/c1ccccc1Cl	-1.75%
O=C(/C=C/c1ccco1)NC(=S)Nc1ccc(O)c(-c2nc3ccccc3s2)c1	9.4%
CCc1cccc(NC(=S)Nc2cccc3ccccc23)c1	2.95%
CC1=C(C#N)C(=O)NC(=O)/C1=C\c1ccc(-c2cc(C)c(C)cc2[N+](=O)[O-])o1	9.4%
C/C(=N\NC(=O)c1cc(O)cc(O)c1)c1ccc(NC(=O)Cc2ccccc2)cc1	25.6%
O=C(Nc1ccc2nc3ccccc3nc2c1)c1ccc(Br)cc1	20.6%
O=C(Nc1ccc(F)cc1)C(=O)c1c(O)[nH]c2ccc([N+](=O)[O-])cc12	-2.85%
CC1CCN(C2=C(NS(=O)(=O)c3ccc(Br)cc3)C(=O)c3ccccc3C2=O)CC1	7.4%
O=C(Cn1nnc2ccccc21)NCc1ccccc1	-8.55%
CCCCNC(=O)Oc1c(Br)cc2sc(=O)oc2c1Br	7.5%
Cc1cccc(C)c1OCC(=O)N=Nc1c(O)[nH]c2ccc(Br)cc12	-1.15%
O=C(Nc1cccc2cccc(NC(=O)c3ccco3)c12)c1ccco1	-6.45%
NC1=NC(=O)/C(=C\c2ccco2)S1	16.6%
COc1ccc2nc3ccccc3nc2c1N	-67.2%
